The list is not random: actives were taken first. Their share in the collection is about 0.44%.
PI4K2A inh – blocks human PI4K2A kinase activity; AID 1346378; Q9BTU6; hit rate 0.13% among 420,000; purified PI4K2A, ADP-Glo luminescence, 1 h; stronger effect = lower value; activity change, negative = inhibition, % at 76.9 µM; in the data active = activity change below about -50%; inconclusive = mostly about -30% to -49%;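 note: -100% = wells without enzyme as full effect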
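In this quantitative HTS, ADP production by PI4K2A was quantified luminescently after 1 h at ambient temperature; 100 microM adenosine served as plate-quality control.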
Giardia kill – Giardia lamblia killing; Giardia lamblia trophozoite viability; activity change, % at 7.66 µM, hits read low; hit rate 0.15% among 340,000; AID 540267; in the data active = activity change below about -80%; inconclusive = between about -30% and that limit;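 note: parasites exposed to compound for two days anaerobically before the ATP read; % is set by controls: 0 for no effect and ±100 for the full control effect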
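Each well holds 100 Giardia trophozoites and compound. After two days (48 hrs) at 37 deg C in anaerobic conditions, ATP is quantified by luminescence.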
B2AR arrestin – beta2AR (human) beta-arrestin recruitment activity. beta-arrestin recruitment to beta2AR, cell-based reporter. Potency, µM (highest dose often 46.1 µM), for the others: at the highest dose activation, hits mostly activators. hit rate 0.02% among 330,000. AID 492947;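 note: potency is the fitted concentration of half-maximal effect; 0% = DMSO controls and full agonism = EC100 isoproterenol or metaproterenol; nearly all actives have a fitted effect of over 65% in size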
p53 reactivation – re-activators of mutant p53; Potency, µM (highest dose often 92.2 µM), inactives show at the top dose activity change, positive = activation, usual class: activators; hit rate 0.063% among 320,000; H1299 p53-A138V BP100-luciferase reporter, luminescence, 24 h; AID 504706; note: potency is the fitted concentration of half-maximal effect; % of control where 0% means no effect; nearly all actives have a fitted effect of over 45% in size
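p53-null H1299 cells stably carrying temperature-sensitive p53-A138V and a BP100-luciferase reporter were pinned with compounds (4-point, 1:5 series) and held 24 hrs at 37 deg C. Luminescence was read 10 min after detection reagent.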
Pin1 inh – blocks the human prolyl isomerase Pin1. Potency, µM (top dose mostly 115 µM), inactives show at the top dose activity, negative = inhibition, most hits filed as inhibitors. hit rate 0.009% among 390,000. Q13526. Pin1 FP peptide displacement, HiFluor488, 10 min; active = well fitted inhibition curve with a large enough effect in the polarisation, with a control signal flat, not every such curve was filed as active; inconclusive = small, poorly fitted or top-dose-only effect, or effect the other way, or a change in a side signal; inactive = no such curve, though single readings can be large or run the other way; the % refers to the polarisation; note: potency is the fitted concentration of half-maximal effect; % is set by controls: 0 for no effect and ±100 for the full control effect
Target sequence (Q13526 whole entry, looked up): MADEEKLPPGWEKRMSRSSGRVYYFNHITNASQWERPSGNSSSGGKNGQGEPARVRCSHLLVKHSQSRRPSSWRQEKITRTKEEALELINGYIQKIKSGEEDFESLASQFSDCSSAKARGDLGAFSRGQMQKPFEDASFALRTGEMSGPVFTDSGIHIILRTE
Epigenetic reg – epigenetic control regulation, reporter derepression; murine LDR cells, GFP reporter derepression, 30 h; Potency, µM (series often up to 53.9 µM), for inactives: at the highest dose GFP activation, actives largely listed as activators; hit rate 0.2% among 280,000; note: potency is the fitted concentration of half-maximal effect; % of control where 0% means no effect; nearly all actives have a fitted effect of over 60% in size
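Murine LDR cells carrying a silenced, genomically integrated CMV-driven GFP reporter were exposed to compound for 30 hours at 37 C. After PBS washes, GFP-positive cells (20–120 um objects) were counted by laser-scanning microplate cytometry.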
* marks the source's active call; other numbers are inactive results; ? = inconclusive; . = no result shown. Unless noted, calls come from the whole dose curve; as a rule, active = well fitted curve in the direction sought with a large enough effect; inconclusive = small, poorly fitted or top-dose-only effect, or another doubt; inactive = no such curve, though single readings can be large; an effect the other way counts as inactive or inconclusive.

SMILES	PI4K2A inh	Giardia kill	B2AR arrestin	p53 reactivation	Pin1 inh	Epigenetic reg
COC(=O)N/N=C/c1ccc([N+](=O)[O-])s1	-4	?	-1%	?	-2%	0%
CNC(=S)N/N=C1\C(=O)c2cccc3cccc1c23	-2	2	3.5µM*	5%	?	1%
Cc1nc(-c2ccc(C(=O)Nc3ccc(F)cc3)cc2)cs1	?	-17	0%	0%	12%	2%
Cc1nc(-c2ccc(C(=O)N3CCCC3)cc2)cs1	-56*	-14	0%	21%	-1%	0%
COc1ccc(OC(=O)N(CC(=O)O)Cc2ccc(OCCc3nc(-c4ccccc4)oc3C)cc2)cc1	-2	.	.	.	.	.
CCCn1nc(NC(=O)c2cccc(Cl)c2)c2cc3cccc(C)c3nc21	-3	.	.	.	24%	16µM*
Cc1cc(CNC(=O)CC2C(=O)NCCN2Cc2ccccc2C(F)(F)F)on1 (stereo not drawn)	-2	28	0%	1%	?	4%
O=C(COC(=O)c1cccnc1Cl)c1ccccc1	-71*	5	4%	14%	-2%	1%
CCCCOC(=O)CC(CC(=O)OCCCC)(OC(C)=O)C(=O)OCCCC	-1	.	.	.	.	.
O=C(CC12CC3CC(CC(C3)C1)C2)N/N=C/c1ccc([N+](=O)[O-])o1	-9	-94*	0%	16%	25%	-1%
O=[N+]([O-])c1ccc(C=CC=Cc2ccccc2)cc1	1	.	.	.	.	.
O=C1C=C(Nc2ccccc2O)c2ccccc2C1=O	?	-15	-1%	-11%	?	0%
Cc1ccc([N+](=O)[O-])cc1N=Nc1c(C)[nH]n(C(N)=S)c1=O	10	24	-1%	6%	-4%	.
COc1ccc(N2CCN(S(=O)(=O)c3ccc(OC)c(-c4noc(C)n4)c3)CC2)cc1	-11	-23	.	.	?	5µM*
CCN(c1ccccc1)S(=O)(=O)c1nnc(NC(=O)COc2cccc(C)c2)s1	0	.	.	.	-5%	8.9µM*
O=C(c1cc(-c2ccc(F)cc2)on1)N1CCCC1	-1	?	0%	?	2%	16µM*
O=C1S/C(=C/c2ccc(N3CCOCC3)o2)C(=O)N1Cc1ccc(F)cc1	3	18	0%	-2%	?	14µM*
O=C(c1ccccc1)N1CCN(c2nc(-c3cccs3)nc3ccccc23)CC1	.	.	.	.	9%	.
CONC(=O)C[C@@H](C#N)NC(=O)[C@@H]1CCCN1C(=O)[C@@H](NC(=O)c1ccc(N)c(Cl)c1)C(C)(C)C	.	.	.	.	-6%	.
COc1cc(NC(=O)C(OC(=O)CNC(=O)c2ccccc2)c2ccccc2)cc(OC)c1 (stereo not drawn)	.	.	.	.	6%	.
COc1ccc(/C=N\n2nnc3ccccc32)cc1	-59*	-5	0%	22%	1%	0%
CN1CCN(Nc2nn3c(=O)c4ccccc4nc3s2)CC1	.	.	.	.	1%	.
CN(/N=C/c1ccc2c(c1)OCO2)c1ccccc1	-6	-19	0%	10µM*	-1%	0%
O=C(O)CSc1ccc(NC(=O)Nc2ccccc2F)cc1	-54*	-7	0%	2%	-4%	0%
CC(=O)CC1OC(=O)C(Br)=C1NCc1ccccc1 (stereo not drawn)	3	2	?	-62%	-9%	7.9µM*
CC(C)(C)c1csc(NC(=O)Cc2cccs2)n1	-1	-1	-1%	3%	4%	-4%
O=C(C1CCN(c2nc(-c3ccc(Br)cc3)cs2)CC1)N1CCOCC1	.	.	.	.	3%	.
O=C(Nc1ccc(N2CCCCC2)cc1)c1ccc([N+](=O)[O-])o1	-14	-85*	0%	-11%	?	.
Oc1ccc(NCc2ccccc2OCc2ccccc2)cc1	?	5	7.3µM*	-20%	?	-1%
COc1ccc(OC)c(N/C=C/C(=O)c2ccccc2)c1	-52*	-2	0%	.	20%	.

Assay outcomes deposited in PubChem BioAssay by National Center for Advancing Translational Sciences (NCATS).
